From PubChem BioAssay AID1845226 (National Center for Advancing Translational Sciences (NCATS), 2023)
Inconclusive results are not listed. A number with no mark means an inactive call. Activity calls are given as the source filed them. Calls follow the shape of the dose curve; as a rule, active = well fitted inhibition curve with a large enough effect; inconclusive = small, poorly fitted or top-dose-only effect; inactive = no such curve, though single readings can be large or run the other way.

assay: Confirmatory fluorescence-based thiol-reactive (MSTI) qHTS assay for identification of artifact compounds; conditions: MSTI thiol-reactivity probe, 1 h; series mostly up to 39.2 µM; activity change, negative = inhibition: at the top concentration
How it was run: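 MSTI 4 uM final, PBS pH 7.4 + 2% DMSO; 1 h RT, dark; Ex/Em 525/598 nm; % inhibition vs Acetyl-MSTI (0%) and MSTI (100%), 4-parameter Hill fit.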
Potency is read from the fitted curve at half-maximal effect.

Going from `COC(=O)c1c(OCc2ccccn2)cc(=O)n2c1CCN(C(=O)c1n[nH]c3c1CCCC3)CC2` to `COc1ccc([C@H]2C[C@H](O)[C@@H](n3cc(C4CC4)nn3)CN2C(=O)c2cccs2)cc1`, the “activity change, negative = inhibition” value rises from 50.9% to 92.5%.

With `Fc1ccc2c(c1)-c1nc(-c3ccccc3)cc(-c3ccccc3)c1CO2` the “activity change, negative = inhibition” value was 138%.

For `C=C1Cc2c(Cl)cc3[nH]c4c5c3c2[C@@]2(O)[C@@H]1C[C@@H]2C(C)(C)O[C@H]5[C@@H]1CC[C@@]2(O)[C@@]35O[C@@H]3[C@@H](O)[C@@H](C(=O)O)O[C@H]5CC[C@]2(C)[C@@]41C`, the Potency was 3.86 µM (active).
